Bioassay records as filed in PubChem BioAssay.
The entries come from a sample that favours hits as a whole.
TDP1 inh: TDP1 (human) enzyme inhibition. Q9NUW8. recombinant TDP1, AlphaScreen DNA substrate cleavage. Potency, µM (top dose mostly 130 µM), inactives show at the top dose activity change, negative = inhibition, most hits filed as inhibitors. 0.28% of 350,000 active; further: on the % scale 0 is the no-effect control and ±100 the full control effect; nearly all actives have a fitted effect of over 40% in size
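Tdp1 1 nM final; 15 min RT w/ cpd; substrate 15 nM, 5 min; beads 10 ug/ml, 10 min; AlphaScreen read. Neg ctrl: no enzyme.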
L3MBTL1 inh-1: blocks human L3MBTL1 | Q9Y468 | AlphaScreen L3MBTL1–H3K9me1 peptide binding | Potency, µM (top dose mostly 57.1 µM), without a hit: at the top dose activity, negative = inhibition, actives largely listed as inhibitors | 0.66% of 230,000 active | AID 485360; further: on the % scale 0 is the no-effect control and ±100 the full control effect; nearly all actives have a fitted effect of over 60% in size
Target sequence (Q9Y468 whole entry, looked up): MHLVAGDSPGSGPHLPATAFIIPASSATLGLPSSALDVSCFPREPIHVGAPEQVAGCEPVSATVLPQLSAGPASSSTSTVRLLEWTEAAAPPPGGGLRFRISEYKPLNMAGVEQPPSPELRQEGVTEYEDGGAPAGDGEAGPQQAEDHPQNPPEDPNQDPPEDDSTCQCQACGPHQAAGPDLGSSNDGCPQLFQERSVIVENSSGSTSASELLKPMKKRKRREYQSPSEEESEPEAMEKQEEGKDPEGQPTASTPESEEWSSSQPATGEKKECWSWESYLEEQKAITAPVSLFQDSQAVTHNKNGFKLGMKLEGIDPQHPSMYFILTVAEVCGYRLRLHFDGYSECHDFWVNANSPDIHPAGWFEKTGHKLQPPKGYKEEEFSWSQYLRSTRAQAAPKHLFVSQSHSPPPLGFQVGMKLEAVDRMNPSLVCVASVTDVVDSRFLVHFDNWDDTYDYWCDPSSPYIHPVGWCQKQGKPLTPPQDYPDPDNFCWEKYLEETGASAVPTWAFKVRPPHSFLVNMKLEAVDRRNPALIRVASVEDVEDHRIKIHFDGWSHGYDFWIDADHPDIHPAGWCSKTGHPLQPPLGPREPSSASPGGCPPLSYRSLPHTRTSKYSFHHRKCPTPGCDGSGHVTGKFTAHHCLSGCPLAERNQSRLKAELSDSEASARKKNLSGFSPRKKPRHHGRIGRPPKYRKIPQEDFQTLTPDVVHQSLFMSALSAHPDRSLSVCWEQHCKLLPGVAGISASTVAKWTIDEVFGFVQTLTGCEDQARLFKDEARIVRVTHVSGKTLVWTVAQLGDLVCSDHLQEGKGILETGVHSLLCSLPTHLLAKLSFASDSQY
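AlphaScreen proximity signal between nickel-chelate acceptor and streptavidin donor beads (final 10 ug/mL) reports binding of 50 nM L3MBTL1 to 75 nM biotin-H3 K9me1 peptide; complex incubated with compounds 30 min at room temperature; cefsulodin titration as control.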
APE1 inh-1: blocks human APE1 abasic DNA cleavage | Potency, µM (doses to about 65.8 µM), inactives show top-dose activity change, negative = inhibition, most hits filed as inhibitors | P27695 | 0.35% of 350,000 active | recombinant APE1, TAMRA/BHQ-2 abasic DNA cleavage fluorescence | AID 2517;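 further: plate controls were vehicle for no effect and reference inhibitor for full effect; nearly all actives have a fitted effect of over 55% in size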
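Enzyme (0.75 nM final) and test compound are incubated 15 min at room temperature before adding 50 nM quenched THF abasic-site duplex. Cleavage dequenches TAMRA, followed at 525/598 nm over three reads one minute apart.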
RECQ1 inh-1: blocks DNA unwinding by human RECQ1; P46063; RECQ1 DNA unwinding, red fluorescence kinetic read; Potency, µM (highest dose often 57.3 µM), for inactives: at the highest dose activity, negative = inhibition, actives largely listed as inhibitors; 0.54% of 240,000 active; AID 2549;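 further: plate controls were vehicle for no effect and no enzyme for full effect; nearly all actives have a fitted effect of over 30% in size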
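50 nM RECQ1T1 preincubated 15 min with compound in Tris pH 8.0 buffer with MgCl2, DTT, Tween-20 and 2.5 ug/ml poly(dI-dC); started with 200 nM TAMRA/BHQ-2 forked duplex and 2 mM ATP. Unwinding read as fluorescence (525/598 nm), two reads 2 h apart.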
BLM inh-1: blocks DNA unwinding by human BLM helicase. recombinant BLM DNA unwinding, fluorescence dequenching. Potency, µM (series often up to 56.1 µM), for inactives: at the top dose activity change, negative = inhibition, most hits filed as inhibitors. 0.2% of 350,000 active;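 further: plate controls were vehicle for no effect and no enzyme for full effect; nearly all actives have a fitted effect of over 35% in size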
JMJD2E inh: JMJD2E (human) inhibition; B2RXH2; JMJD2E catalytic domain, FDH-coupled NADH fluorescence (FDH is formaldehyde dehydrogenase); Potency, µM (top dose mostly 57.1 µM), for inactives: at the top dose activity change, negative = inhibition, most hits filed as inhibitors; 1.6% of 230,000 active; active means well fitted inhibition curve with a large enough effect, not every such curve was filed as active; inconclusive means small, poorly fitted or top-dose-only effect, or another doubt; inactive means no such curve, though single readings can be large or run the other way;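 further: 0% = wells with enzyme and -100% = buffer wells without enzyme; nearly all actives have a fitted effect of over 50% in size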
DNA dye displace: displaces fluorescent dye from DNA, flagging APE1 artifacts. shares compounds with APE1 inh-1. DNA fluorescent dye displacement counterscreen, fluorescence. Potency, µM (titrated, usually from 28.5 µM), for the others: at the highest dose activity change, negative = inhibition, actives largely listed as inhibitors. 7% of 480 active. AID 2564;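 further: loss of thiazole orange fluorescence as the dye is displaced from duplex DNA; 0% = ThO with dsDNA and no compound and -100% = ThO without dsDNA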
EndoIV counter: Endo IV (E. coli) inhibition counter-screen; shares compounds with APE1 inh-1; AID 2565; E. coli Endo IV, fluorogenic AP-site DNA cleavage; 4% of 560 active; Potency, µM (highest dose often 27.1 µM), without a hit: top-dose activity change, negative = inhibition, usual class: inhibitors;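 further: plate controls were uninhibited enzyme wells for no effect and no enzyme buffer wells for full effect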
APE1 inh-2: confirmation of inhibitors of human APE1 endonuclease; shares compounds with APE1 inh-1; purified APE1, fluorogenic abasic-site DNA cleavage; Potency, µM (highest dose often 57.1 µM), without a hit: at the top dose activity change, negative = inhibition, hits mostly inhibitors; 44% of 750 active; AID 2572; further: on the % scale 0 is the no-effect control and ±100 the full control effect; nearly all actives have a fitted effect of over 30% in size
APE1 FP: compounds that displace a DNA probe from human APE1 | 7% of 480 active | APE1 binding to TAMRA-labelled double-stranded DNA, fluorescence polarization displacement | Potency, µM (titrated, usually from 28.5 µM), for the others: at the top dose activity, negative = inhibition, most hits filed as inhibitors | shares compounds with APE1 inh-1 | AID 2573; further: on the % scale 0 is the no-effect control and ±100 the full control effect
BLM inh-2: BLM (human) helicase inhibition, confirmation | shares compounds with BLM inh-1 | BLM DNA unwinding, fluorescence quenching, biochemical | Potency, µM, for inactives: max response, negative = inhibition, hits mostly inhibitors | 40% of 220 active | AID 2585;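 further: strand separation dequenches TAMRA so unwinding raises red fluorescence; series mostly up to about 69 µM; on the % scale 0 is the no-effect control and ±100 the full control effect; nearly all actives have a fitted effect of over 45% in size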
RECQ1 inh-2: RECQ1 helicase inhibition confirmed, round 2. shares compounds with RECQ1 inh-1. recombinant RECQ1 DNA unwinding, red fluorescence. Potency, µM (top dose mostly 119 µM), for the others: at the highest dose activity, negative = inhibition, hits mostly inhibitors. 15% of 1,100 active; further: on the % scale 0 is the no-effect control and ±100 the full control effect; nearly all actives have a fitted effect of over 50% in size
L3MBTL1 inh-2: blocks human L3MBTL1 methyl-lysine binding; shares compounds with L3MBTL1 inh-1; L3MBTL1 methyl-lysine binding inhibition, biochemical qHTS; Potency, µM, actives largely listed as inhibitors; 91% of 500 active; further: nearly all actives have a fitted effect of over 70% in size
AlphaScreen ctr2: counter-screen for L3MBTL1 inhibitors: AlphaScreen signal interference; shares compounds with L3MBTL1 inh-1; AlphaScreen counterscreen, signal inhibition; Potency, µM (doses to about 57.1 µM), without a hit: top-dose activity change, negative = inhibition, hits mostly inhibitors; 500 tested, under 10 active; AID 602224; further: 0% is about no effect
The depositor's hits bear a star; [ ] = another dose, or the depositor's remark. Unless noted, the call rests on the fitted dose curve; in most records, active means well fitted curve in the direction sought with a large enough effect; inconclusive means small, poorly fitted or top-dose-only effect, or another doubt; inactive means no such curve, though single readings can be large; an effect the other way counts as inactive or inconclusive. Potency means the concentration at half of the fitted maximal effect.

`CC[C@H](CO)NC(=O)[C@H]1C=C2c3cccc4[nH]cc(c34)C[C@@H]2N(C)C1` gave TDP1 inh 3.9%[56.1 µM], APE1 inh-1 -2.6%[21 µM], RECQ1 inh-1 -3.3%[25.9 µM], BLM inh-1 -6.7%[21.4 µM] and JMJD2E inh inconclusive.
COC(=O)[C@H]1[C@H](c2ccccc2)C(=O)[C@@]2(O)c3ccccc3O[C@@]12c1ccccc1 was read as TDP1 inh 3.7%[21 µM], APE1 inh-1 -2.1%[12.4 µM], RECQ1 inh-1 14.3%[11.5 µM] and BLM inh-1 0.8%[12.4 µM].
`O=c1[nH]c(=S)n(Cc2ccco2)c(O)c1C=NCc1cccs1` gave TDP1 inh -5.1%, APE1 inh-1 inconclusive, RECQ1 inh-1 inconclusive, BLM inh-1 6.1%, JMJD2E inh -1.5%, DNA dye displace -9.3%, EndoIV counter 10.7%, APE1 inh-2 -10.7%[24.4 µM], APE1 FP -3.5% and RECQ1 inh-2 -26.4%.
Screening C=C(Cl)CCl returned TDP1 inh 4.8%, APE1 inh-1 3.1% and RECQ1 inh-1 -7.3%.
O=C(c1ccccc1)C(CN1CCCC1)c1ccccc1 (stereo not given) was read as TDP1 inh -1.9%, L3MBTL1 inh-1 -0.4%, APE1 inh-1 0.5%, RECQ1 inh-1 -3.1%, BLM inh-1 -8.2% and JMJD2E inh 2.0%.
CC(C)CNC(=O)c1c(N)n(Cc2ccc3c(c2)OCO3)c2nc3ccccc3nc12 was read as TDP1 inh -13.9%, APE1 inh-1 -1.9%, RECQ1 inh-1 inactive, BLM inh-1 10µM*, JMJD2E inh inconclusive and BLM inh-2 -8.5%.
Screening NC(=O)CF returned TDP1 inh 8.2%, APE1 inh-1 -1.2%, RECQ1 inh-1 -2.8% and BLM inh-1 -1.1%.
`COC(=O)C12CC3=CCC4C(=O)N(c5ccccc5)C(=O)C4C3Cc3ccccc3[C@@H]1CNC2=O` (stereo not given in full) gave TDP1 inh 5.6%, APE1 inh-1 -1.9%, RECQ1 inh-1 inactive, BLM inh-1 4.2% and JMJD2E inh 6.7%.
For CN1C(=O)N(C)C(=O)C2(Cc3cc(N)ccc3N3CCN(c4ccccc4F)CC32)C1=O (stereo not given) the results were TDP1 inh -6.1%, L3MBTL1 inh-1 inconclusive, APE1 inh-1 -6.6%, RECQ1 inh-1 -9.7%, BLM inh-1 -3.6% and JMJD2E inh inconclusive.
`O=c1[nH]c(=O)n(Cc2ccco2)c(O)c1C=NCc1cccs1` gave TDP1 inh -8.2%, APE1 inh-1 2.1%, RECQ1 inh-1 -8.5%, BLM inh-1 -4.9% and JMJD2E inh -0.8%.
For NC(=O)c1ccc(N=Cc2c(O)n(Cc3ccco3)c(=O)[nH]c2=O)cc1 the results were TDP1 inh 28.2µM*, APE1 inh-1 31.6µM*, RECQ1 inh-1 inconclusive, BLM inh-1 inconclusive, JMJD2E inh inconclusive, DNA dye displace inconclusive, EndoIV counter -10.1%, APE1 inh-2 39.8µM*, APE1 FP -7.6% and RECQ1 inh-2 inconclusive.
`O=c1cc(-c2ccc(O)c(O)c2)oc2c(C3O[C@H](CO)[C@@H](O)[C@H](O)[C@H]3O)c(O)cc(O)c12` (stereo not given in full) gave TDP1 inh 9.2%, L3MBTL1 inh-1 10µM*, APE1 inh-1 0.891µM*, RECQ1 inh-1 -14.8%, BLM inh-1 -3.5%, JMJD2E inh 1µM*, DNA dye displace inconclusive, EndoIV counter 73.5%, APE1 inh-2 inconclusive and APE1 FP -3.9%.
`CC(c1ccccc1)n1cncc1C(=O)O` (stereo not given) gave TDP1 inh 22.4µM*, L3MBTL1 inh-1 23.4%[11.4 µM], APE1 inh-1 inconclusive, RECQ1 inh-1 -24.0%, BLM inh-1 -5.6%, JMJD2E inh -2.0% and APE1 inh-2 -37.6%.
`CN1CCN2c3ccc(N)cc3CC3(C(=O)NC(=O)NC3=O)C2C1` (stereo not given) gave TDP1 inh 44.7µM*, APE1 inh-1 inconclusive, RECQ1 inh-1 8.2%, BLM inh-1 -21.3%, JMJD2E inh 3.98µM* and APE1 inh-2 inconclusive.
`Cc1cc(/C=C2\C(=O)NC(=O)N(Cc3ccccc3Cl)C2=O)c(C)n1-c1ccc(C(=O)O)cc1` gave TDP1 inh 22.4µM*, L3MBTL1 inh-1 28.2µM*, APE1 inh-1 11.2µM*, RECQ1 inh-1 inconclusive, BLM inh-1 -19.6%, JMJD2E inh -19.3%, DNA dye displace -12.0%, EndoIV counter -3.0%, APE1 inh-2 12.6µM*, APE1 FP inconclusive, L3MBTL1 inh-2 5.32* and AlphaScreen ctr2 7.9%.
